Only some compounds are listed: those with a hit (about 4.6% of all), similar ones and a draw of the others.
V-ATPase pH = regulators of yeast V-ATPase proton pumping, primary screen, pHLuorin cytosolic pH fluorescence | S. cerevisiae | response, % at 10 µM | 0.37% of 350,000 active; in the data active = response mostly above about 7.3%, no sharp cut-off; inactive = mostly below about 5.4%; note: actives read high
SKKanGAS inh = S. pyogenes SKKanGAS growth inhibitors in kanamycin, primary screen, streptokinase expression inhibitor project, SKKanGAS strain, BacTiter-Glo luminescence; 6 h; inhibition, % at 7.5 µM; 1.3% of 300,000 active; AID 1662, 2009;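 active = mean replicate score, as percent of positive control median, at least 50; inconclusive = mean below 50 but one replicate at or above 50; inactive = mean and every replicate below 50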;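 note: strain carries kanamycin resistance gene driven by streptokinase promoter and grows in 40 µg/ml kanamycin; loss of luminescence reflects streptokinase promoter inhibition or plain growth inhibition; 0% = median of DMSO wells and 100% = positive control at its reference dose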
tim23-1 inh = growth inhibitors of tim23-1 mutant yeast, primary screen, luminescence, uHTS. 1.3% of 330,000 active. inhibition, % at 20 µM. S. cerevisiae tim23-1 growth, BacTiter-Glo luminescence, 24 h;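 active = growth inhibition of the mutant yeast at or above 50%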;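 note: temperature-sensitive mutant grown at 25 °C; plate controls were DMSO-treated mutant yeast for no effect and medium wells lacking yeast for full effect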
PfHsp90 set2 = growth inhibition of PfHsp90-expressing yeast, primary screen, antimalarial PfHsp90 inhibitor project, S. cerevisiae, BacTiter-Glo luminescence, single point, set 2. BacTiter-Glo ATP, 48 h; yeast lacking PDR1 and PDR3 efflux regulators. 0.32% of 310,000 active. inhibition, % at 9.4 µM;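 active = every replicate shows inhibition above about 80%, whatever the replicate mean, limit read from the data; inconclusive = mean inhibition reaches the set limit but some replicate falls short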;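 note: 0% = DMSO neutral controls and 100% = 20 µM radicicol positive controls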
TIM10 inh = growth inhibitors of isogenic TIM10 control yeast, primary screen, counter-screen for tim10-1 yeast inhibitor project, luminescence, uHTS | inhibition, % at 10 µM | S. cerevisiae TIM10 strain growth, BacTiter-Glo luminescence, 24 h | 1.4% of 330,000 active;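 active = inhibition of 40% or more at the single tested concentration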;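 note: wild-type TIM10 isogenic control strain grown at permissive 25 °C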
tim10-1 inh = growth inhibitors of tim10-1 mutant yeast, primary screen, luminescence, uHTS; S. cerevisiae tim10-1 ts strain growth, BacTiter-Glo, 24 h; inhibition, % at 20 µM; 2.2% of 330,000 active;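 active = inhibition of at least 40%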;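 note: mutant grown at 25 °C; 0% = DMSO wells with yeast and 100% = wells holding no yeast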
V-ATPase pH SP = yeast V-ATPase proton pumping modulators, confirmation, S. cerevisiae, pH-sensitive GFP, second cherry-pick. S. cerevisiae pHLuorin cytosolic pH, V-ATPase proton transport. 2% of 980 active. AID 602197, 2012. shares compounds with V-ATPase pH. response, % at 10 µM; in the data active = response above about 24%;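 note: plate controls were vehicle wells for no effect and positive control wells for full effect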
Numbers without * were called inactive; ? = inconclusive; / = no result shown.

SMILES	V-ATPase pH	SKKanGAS inh	tim23-1 inh	PfHsp90 set2	TIM10 inh	tim10-1 inh	V-ATPase pH SP
CN(C)c1ccc(C(=O)NNC(=O)c2ccc(Cl)cc2)cc1	-1	49	-3	14	-25	-34	/
CC(=O)N1N=C(c2ccccc2)OC1(C)CC(=O)Nc1ccccc1 (stereo not drawn)	8.3*	4	20	10	4	24	0
CC(=O)Nc1ccc(C(=O)N/N=C/c2ccccc2OCc2ccccc2)cc1	2	-2	5	41	18	-6	/
CCN1CCN(S(=O)(=O)c2ccc(Cl)c(C(=O)NCc3nc4ccccc4[nH]3)c2)CC1	2	/	-3	-12	-10	-14	/
COc1ccc(C)cc1NC(=O)C(OC(=O)CNC(=O)c1cccc(F)c1)c1ccccc1 (stereo not drawn)	10*	6	7	30	-7	14	0
CCOC(=O)Nc1c2ccccc2nc2ccccc12	-2	3	-5	0	24	6	-48
CSc1nccc(N2CCN(c3ccc(F)cc3)CC2)n1	11*	2	-3	24	15	-21	-1
Cc1cc(C)cc(NC(=O)CCc2c(C)nn(-c3ccc(N4CCOCC4)nn3)c2C)c1	3	1	12	-1	-1	26	/
CCCCCCOC(=O)C[N+](C)(C)CCOC1CC2CCC1(C)C2(C)C (stereo not drawn)	12*	19	-24	5	40	15	1
O=C(NCCc1c[nH]c2ccccc12)C1CCC(=O)N(CCc2cccc(F)c2)C1 (stereo not drawn)	11*	-7	-2	-8	-5	-6	-2
CN1CCN(/N=C/c2ccc(N(C)c3ccccc3)cc2)CC1	1	-1	9	-8	-32	5	/
O=C(NCC1CCCCC1)c1ccccc1[N+](=O)[O-]	13*	-1	12	-20	-3	9	1
O=C(Nc1cccc(S(=O)(=O)N2CCCCCC2)c1)C1CCC1	-3	-7	25	0	14	22	/
Cc1nc(Oc2ccccc2)c2ccccc2n1	3	1	14	-6	-3	16	/
CCOc1ccc(NC(=O)CN(C)C(=O)c2sc3ccccc3c2Cl)cc1OCC	0	6	6	15	-8	-1	/
CCOc1ccc(CCNC(=O)CSc2cc(=O)n(CC)c3ccccc23)cc1OCC	14*	12	11	37	15	20	-3
CCOC(=O)C1C(=O)N(O)CC1c1cccc(Oc2ccccc2)c1 (stereo not drawn)	13*	1	5	-8	3	7	0
CC1=NN(c2nc(N)nc(/C(C#N)=C/c3ccc([N+](=O)[O-])o3)n2)C(C)(C)C1	48*	/	/	8	/	/	0
CC1=C(C#N)CCC(=O)N1Cc1c(F)cccc1Cl	9	4	16	24	-6	12	-3
N/C(=N\OC(=O)c1cccc([N+](=O)[O-])c1)c1cccnc1	-4	-7	5	8	18	31	/
CS(=O)(=O)N1Cc2ccccc2CC1C(=O)OCC(=O)NCCc1ccc(S(N)(=O)=O)cc1 (stereo not drawn)	12*	/	-6	1	-3	-1	1
Cc1ccc(N2CCN(S(=O)(=O)N3CCCCC3)CC2)cc1C	11*	-3	9	11	19	10	2
COc1cc(/C=C2/SC(=O)NC2=O)ccc1OCc1ccccc1	3	28	16	-12	4	17	/
CCOC(=O)CC(=O)CSc1nnc2c(n1)[nH]c1ccccc12	-3	14	7	-20	14	17	-1
O=C(NCCc1cccnc1)c1cc(COc2ccc(F)cc2F)on1	-7	-8	19	-22	6	17	/
SMILES	V-ATPase pH	SKKanGAS inh	tim23-1 inh	PfHsp90 set2	TIM10 inh	tim10-1 inh	V-ATPase pH SP
CC(=O)Nc1ccc2nc(-c3ccco3)[nH]c2c1	-3	1	3	44	-11	-12	/
C1=Cc2ccccc2Nc2ccccc21	12*	3	17	14	-13	-16	1
C[C@H](CO)N1C[C@H](C)[C@@H](CN(C)S(=O)(=O)c2ccc(F)cc2)Oc2c(NC(=O)NC3CCCCC3)cccc2C1=O	13*	/	2	-20	4	-2	0
N#CC(=C(O)CN1CCN(c2ccccc2F)CC1)c1nc(-c2ccc(Cl)cc2)cs1	-1	/	/	-14	/	/	/
CCN1CCN(C(=O)c2cc(S(=O)(=O)Nc3ccc(S(C)(=O)=O)cc3)ccc2Cl)CC1	10*	0	5	15	12	3	1
CCn1cc(C(=O)OCC(=O)c2ccccc2)c(=O)c2ccc(C)nc21	-1	24	/	10	/	/	/
O=C(OCC(=O)N1CCOCC1)c1cc(-c2ccccc2)nc2ccccc12	-1	/	24	-3	-4	-12	/
CSc1cccc(NC(=O)c2ccc(CN3CCc4ccccc4C3)cc2)c1	0	13	4	3	16	9	/
Cc1cc(=O)oc2c3c(cc(OCC(=O)NCC4CCC(C(=O)O)CC4)c12)OC(C)(C)CC3 (stereo not drawn)	-1	20	-10	-12	2	-22	/
CCOc1ccc(OCCCC(=O)ON=C(N)c2ccccc2Cl)cc1	-3	/	13	-6	15	10	/
CSc1nnc(-c2ccccc2)o1	0	-1	11	6	-7	-26	1
O=C(Nc1ccccc1F)C1COc2ccccc2O1 (stereo not drawn)	-1	9	18	5	4	11	/
CN1CCN(c2nc3c(c(=O)n(C)c(=O)n3C)n2Cc2ccc(Cl)cc2)CC1	8.0*	-2	13	3	-17	-11	-8
CCC(=O)N1c2ccccc2[C@@H](N(C(C)=O)c2ccccc2)C[C@H]1C	0	-7	16	13	-1	16	/
CCOC(=O)C1CCN(C(=O)COC(=O)/C=C/c2ccccc2)CC1	9.4*	/	4	0	9	6	-5
COc1cc(C)c(S(=O)(=O)NOCc2ccccc2)c(C)c1C	1	12	36	0	-3	7	/
CC(=O)Nc1ccc2cnn(C(C)=O)c2c1	-2	/	/	/	/	/	/
CSc1nc2cc(S(=O)(=O)N3CCOCC3)ccc2s1	19*	-1	7	-2	-1	2	0
Cc1cccc(N2CCN(C(=O)c3cc(=O)[nH]c4ccccc34)CC2)c1C	14*	0	6	-31	16	11	2
O=C(NC(=S)N(CCO)Cc1ccccc1)c1ccc(F)cc1Cl	3	1	12	-9	18	22	/
COc1cc(CN2CCCCCC2)cc(OC)c1OC	-4	3	-4	12	1	-10	/
